The nature of experiment [1]: Nuclear factor erythroid 2-related factor 2/antioxidant responsive element (Nrf2/ARE) small molecule agonists: qHTS cell viability counter screen in human keratinocytes (AID 1919968; active = well fitted cell-killing curve with a large enough effect in the repeat runs; note: nearly all actives have a fitted effect of over 55% in size; note: potency is the fitted concentration of half-maximal effect). Put shortly:
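HaCaT ARE reporter line, 1,500 cells/well; 5 h settle, 37 C/5% CO2; cpd in DMSO pinned; 23 h exposure; CellTiter-Fluor, 1 h; fluorescence.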
For orientation: Quantitative high-throughput screening tests each substance at several concentrations.

A short description of experiment [2]: Nuclear factor erythroid 2-related factor 2/antioxidant responsive element (Nrf2/ARE) small molecule agonists: luciferase reporter gene qHTS assay in human keratinocytes (AID 1919969). Note: nearly all actives have a fitted effect of over 35% in size.
Experiment [3] can be described thus: G protein-coupled receptor (GPCR) small molecule agonists, calcium flux assay: HEK293 wild type cell line counter screen (AID 1920065). Put shortly:
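Kinetic fluorescence at Ex/Em 480/540, recorded every second over 3 min, served as the read-out after compound addition. Each compound was tested at 15 concentrations in triplicate on cells pre-loaded with calcium dye for 1 h.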
In general terms: Calcium flux is commonly read through the fluorescence of an indicator in the cells.

The nature of experiment [4]: p53 small molecule agonists, cell-based qHTS assay with human liver microsomes (AID 1963577).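 Note: p53 response element beta-lactamase reporter cells with liver microsomes plus NADPH.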 The method, boiled down:
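Metabolically competent format: test substances, human liver microsomes and NADPH (both 0.5 mg/mL final) incubated with p53RE-bla cells 16 h at 37 C. Beta-lactamase reporter signal then quantified by fluorescence.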

Experiment [5] can be described thus: p53 small molecule agonists, cell-based qHTS assay with rat liver microsomes (AID 1963578). The method, boiled down: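 Each plate received p53RE-bla cells, then compound, then rat liver microsomes and NADPH (both 0.5 mg/mL final). Plates were held 16 h at 37 C, and beta-lactamase activity was detected with LiveBLAzer over 2 h.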
Experiment [6] in a line: p53 small molecule agonists, cell-based qHTS assay with human liver microsomes: qHTS cell viability counter screen (AID 1963579). Note: nearly all actives have a fitted effect of over 45% in size. The method, boiled down: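 Tox21 library compounds, delivered from DMSO stocks, were tested on p53RE-bla cells together with 0.5 mg/mL human liver microsomes and 0.5 mg/mL NADPH (final) over 16 h at 37 C; CellTiter-Glo luminescence served as the cytotoxicity measure.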

Experiment [7] in a line: p53 small molecule agonists, cell-based qHTS assay with rat liver microsomes: qHTS cell viability counter screen (AID 1963580). Note: nearly all actives have a fitted effect of over 45% in size. The method, boiled down:
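p53RE-bla HCT-116 cells (4,000/well) rested 5 h at 37 C, then given Tox21 compounds in DMSO with rat liver microsomes (0.5 mg/mL final) plus NADPH (0.5 mg/mL final) for 16 h at 37 C. Viability read by CellTiter-Glo luminescence after 30 min at room temperature.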

Experiment [8] is described as follows: p53 small molecule agonists, cell-based qHTS assay: qHTS cell viability counter screen (AID 1963581). Note: nearly all actives have a fitted effect of over 45% in size. Note: potency is the fitted concentration of half-maximal effect. The method, boiled down:
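HCT-116 p53RE-bla cells, 4,000/well, plated 5 h before compound pin transfer; 16 h at 37 C; bla substrate 2 h RT; then CellTiter-Glo, 30 min RT, luminescence.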

Experiment [9] in a line: p53 small molecule agonists, cell-based qHTS assay (AID 1963582; active = well fitted activation curve with a large enough effect in the signal ratio in the repeat runs, not every such curve was filed as active; the % refers to the signal ratio). Put shortly:
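Reporter line: p53RE-bla. Pre-incubation 5 h, 37 C, 5% CO2; compound (DMSO, pin tool) 16 h, 37 C; B/G FRET substrate 2 h RT; fluorescence intensity read.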

The target of experiment [10] is 5-hydroxytryptamine receptor 2A (Homo sapiens) (UniProt P28223). Kind of experiment: 5-hydroxytryptamine receptor 2A (HTR2A) small molecule antagonists, cell-based qHTS assay (AID 1963586). Note: nearly all actives have a fitted effect of over 45% in size. The method, boiled down: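 Antagonist-mode intracellular calcium assay: DOI (4 nM) added after 5 min compound pre-incubation at room temperature to dye-loaded HTR2A-CHO cells. Fluorescence followed for 3 min, sampled every second.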
5-hydroxytryptamine receptor 2A (Homo sapiens), sequence (P28223 whole entry, looked up): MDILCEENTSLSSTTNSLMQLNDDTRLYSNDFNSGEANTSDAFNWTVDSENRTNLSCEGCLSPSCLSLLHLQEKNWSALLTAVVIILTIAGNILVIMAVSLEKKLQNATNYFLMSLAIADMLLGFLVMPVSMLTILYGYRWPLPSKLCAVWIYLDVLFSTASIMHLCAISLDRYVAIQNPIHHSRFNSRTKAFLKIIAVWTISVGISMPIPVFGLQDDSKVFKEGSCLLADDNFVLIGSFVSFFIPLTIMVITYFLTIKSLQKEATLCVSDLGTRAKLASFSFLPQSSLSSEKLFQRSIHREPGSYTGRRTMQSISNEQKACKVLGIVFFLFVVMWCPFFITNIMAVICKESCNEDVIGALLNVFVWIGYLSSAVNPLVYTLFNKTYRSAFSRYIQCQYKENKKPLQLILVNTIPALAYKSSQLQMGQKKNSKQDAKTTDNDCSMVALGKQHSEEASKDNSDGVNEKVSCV

Experiment [11] has the same target. Kind of experiment: 5-hydroxytryptamine receptor 2A (HTR2A) small molecule agonists, cell-based qHTS assay (AID 1963587). Note: nearly all actives have a fitted effect of over 30% in size. Note: potency is the fitted concentration of half-maximal effect. The method, boiled down:
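HTR2A-CHO cells, plated 18 h at 37 C/5% CO2, dye-loaded 1 h at 37 C; compounds in DMSO added by pin tool (agonist mode). Intracellular calcium flux read as kinetic fluorescence on FDSS over 2 min at 1 s intervals.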

For experiment [12], the target named is Muscarinic acetylcholine receptor M1 (Homo sapiens) (UniProt P11229). Kind of experiment: Cholinergic receptor muscarinic 1 (CHRM1) small molecule antagonists, cell-based qHTS assay (AID 1963588). Note: nearly all actives have a fitted effect of over 40% in size. Put shortly:
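CHRM1-CHO calcium-flux assay, antagonist mode. Cells were seeded 18 h, dye-loaded 1 h at 37 C and given compound for 5 min at RT, then acetylcholine was added at 50nM. FDSS fluorescence was read 3 min; 15 concentrations, three runs.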

Experiment [13] has the same target. As to the kind of experiment: Cholinergic receptor muscarinic 1 (CHRM1) small molecule agonists, cell-based qHTS assay (AID 1963589). Note: nearly all actives have a fitted effect of over 35% in size. The method, boiled down:
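Human M1 in stable CHO line; 18 h plating, 1 h dye load 37 C; cpd added (agonist mode); Ca2+ fluorescence kinetic read, 1 s intervals; 15 conc, 3 runs.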

Experiment [14] in a line: cAMP Responsive Elements (CRE) small molecule agonists, cell-based qHTS assay (AID 1963590). Put shortly: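 HEK 293T CRE-bla, 2,000 cells/well, 18 h preincubation 37 C/5% CO2; cpds (DMSO) pinned, 3 h; LiveBLAzer B/G FRET substrate, 2 h RT.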
A short description of experiment [15]: cAMP Responsive Elements (CRE) small molecule antagonists, cell-based qHTS assay (AID 1963591; active = well fitted inhibition curve with a large enough effect in the signal ratio in the repeat runs, not every such curve was filed as active; the % refers to the signal ratio). The method, boiled down: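 Beta-lactamase reporter read by FRET substrate (LiveBLAzer B/G) after 2 h at room temperature. CRE-bla HEK293T cells had received compound plus 0.25 uM (final) NKH477 for 3 h at 37 °C.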
The target in experiment [16] is Beta-2 adrenergic receptor (Homo sapiens) (UniProt P07550). As to the kind of experiment: Adrenergic beta2 receptor (ADRB2) small molecule antagonists, cell-based qHTS assay (AID 1963592). Note: nearly all actives have a fitted effect of over 50% in size. Note: potency is the fitted concentration of half-maximal effect. Put shortly: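 Cells (CHO, stable ADRB2 overexpression) incubated 18-20hr at 37C; compounds added from DMSO; agonist mix (1nM isoproterenol, 100uM IBMX, 25uM Ro-20-1724) added; 0.5hr RT; d2-cAMP and anti-cAMP-cryptate added; 1hr RT; 665/615 nm read.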
Beta-2 adrenergic receptor (Homo sapiens), sequence (P07550 whole entry, looked up): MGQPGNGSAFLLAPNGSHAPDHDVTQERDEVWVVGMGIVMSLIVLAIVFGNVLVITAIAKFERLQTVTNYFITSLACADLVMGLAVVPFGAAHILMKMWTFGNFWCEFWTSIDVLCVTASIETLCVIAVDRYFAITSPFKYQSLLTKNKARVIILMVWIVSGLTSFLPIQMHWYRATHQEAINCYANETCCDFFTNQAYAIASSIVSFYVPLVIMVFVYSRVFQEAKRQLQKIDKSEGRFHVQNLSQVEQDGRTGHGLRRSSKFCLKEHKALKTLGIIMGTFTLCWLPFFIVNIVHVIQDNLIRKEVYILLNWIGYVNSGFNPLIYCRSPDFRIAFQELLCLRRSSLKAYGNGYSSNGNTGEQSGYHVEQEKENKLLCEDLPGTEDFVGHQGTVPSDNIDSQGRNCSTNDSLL

The target in experiment [17] is D(2) dopamine receptor (Homo sapiens) (UniProt P14416). Kind of experiment: Dopamine D2 receptor (DRD2) small molecule antagonists, cell-based qHTS assay (AID 1963595; active = well fitted inhibition curve with a large enough effect in the signal ratio in the repeat runs, with a control signal flat; the % refers to the signal ratio; note: potency is the fitted concentration of half-maximal effect). The method, boiled down: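 Human DRD2 antagonist qHTS measuring cAMP by HTRF. The cells are exposed to compound for 10 min, then to NKH477 (200 nM) and quinpirole (12 nM) for 30 min at RT, with Ro20-1724 (0.1 mM) present throughout.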
D(2) dopamine receptor (Homo sapiens), sequence (P14416 whole entry, looked up): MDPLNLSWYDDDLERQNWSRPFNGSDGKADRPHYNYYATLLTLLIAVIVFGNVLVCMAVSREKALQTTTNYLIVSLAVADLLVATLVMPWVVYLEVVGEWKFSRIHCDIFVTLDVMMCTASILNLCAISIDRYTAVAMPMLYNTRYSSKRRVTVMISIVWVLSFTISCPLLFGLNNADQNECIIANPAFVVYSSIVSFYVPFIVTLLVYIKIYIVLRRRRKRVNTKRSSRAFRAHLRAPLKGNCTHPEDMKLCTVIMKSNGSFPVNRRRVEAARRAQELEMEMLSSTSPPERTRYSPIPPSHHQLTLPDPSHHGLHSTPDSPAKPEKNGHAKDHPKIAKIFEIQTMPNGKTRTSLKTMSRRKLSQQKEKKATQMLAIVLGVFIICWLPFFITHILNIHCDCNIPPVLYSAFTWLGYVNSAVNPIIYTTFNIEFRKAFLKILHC

For experiment [18], the target named is Gonadotropin-releasing hormone receptor (Homo sapiens) (UniProt P30968). Kind of experiment: Human gonadotropin-releasing hormone receptor (GnRHR) small molecule agonists, calcium flux assay in GnRHR-HEK293 cells (AID 1920063). Note: nearly all actives have a fitted effect of over 35% in size. The method, boiled down: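 GnRHR-HEK293, 1500 cells/well, 18 h 37 C/5% CO2; Ca dye 1 h 37 C; cpd pinned (DMSO), agonist mode; kinetic FL 480/540, 3 min, 1 s reads; 15 conc, n=3.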
Gonadotropin-releasing hormone receptor (Homo sapiens), sequence (P30968 whole entry, looked up): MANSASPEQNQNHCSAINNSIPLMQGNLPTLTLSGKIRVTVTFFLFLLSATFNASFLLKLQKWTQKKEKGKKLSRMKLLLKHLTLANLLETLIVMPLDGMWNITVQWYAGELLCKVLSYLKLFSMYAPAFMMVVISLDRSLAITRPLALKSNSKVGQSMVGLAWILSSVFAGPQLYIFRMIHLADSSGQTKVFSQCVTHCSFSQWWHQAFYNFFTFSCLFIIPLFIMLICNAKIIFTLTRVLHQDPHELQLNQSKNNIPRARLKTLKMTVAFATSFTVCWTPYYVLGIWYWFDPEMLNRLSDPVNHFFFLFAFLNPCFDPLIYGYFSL

Experiment [19] deals with D(2) dopamine receptor (Homo sapiens) (UniProt P14416). As to the kind of experiment: Dopamine D2 receptor (DRD2) small molecule agonists, cell-based qHTS assay (AID 1963594). Note: nearly all actives have a fitted effect of over 35% in size. Put shortly: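 HEK293 cells stably expressing DRD2 were cultured 24 h at 37 C, then given Ro20-1724 (0.1 mM final) and compounds for 10 min at room temperature. NKH477 (200nM) was then added for 30 min. cAMP was read by HTRF.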

Experiment [20] has as its target Beta-2 adrenergic receptor (Homo sapiens) (UniProt P07550). Kind of experiment: Adrenergic beta2 receptor (ADRB2) small molecule agonists, cell-based qHTS assay (AID 1963593).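 Note: CHO cells stably overexpressing human ADRB2.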 Put shortly:
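CHO cells stably over-expressing ADRB2 were plated overnight at 37C, then dosed with compounds plus a stimulation mix containing 100uM IBMX and 25uM Ro-20-1724 for 0.5hr at room temperature. cAMP was measured by HTRF competition, 1hr.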

Values without a mark were called inactive. Records with an inconclusive call do not appear. Active and inactive are the calls of the source. Unless noted, calls come from the whole dose curve.

Muscarinic acetylcholine receptor M1 (Homo sapiens), sequence (P11229 whole entry, looked up): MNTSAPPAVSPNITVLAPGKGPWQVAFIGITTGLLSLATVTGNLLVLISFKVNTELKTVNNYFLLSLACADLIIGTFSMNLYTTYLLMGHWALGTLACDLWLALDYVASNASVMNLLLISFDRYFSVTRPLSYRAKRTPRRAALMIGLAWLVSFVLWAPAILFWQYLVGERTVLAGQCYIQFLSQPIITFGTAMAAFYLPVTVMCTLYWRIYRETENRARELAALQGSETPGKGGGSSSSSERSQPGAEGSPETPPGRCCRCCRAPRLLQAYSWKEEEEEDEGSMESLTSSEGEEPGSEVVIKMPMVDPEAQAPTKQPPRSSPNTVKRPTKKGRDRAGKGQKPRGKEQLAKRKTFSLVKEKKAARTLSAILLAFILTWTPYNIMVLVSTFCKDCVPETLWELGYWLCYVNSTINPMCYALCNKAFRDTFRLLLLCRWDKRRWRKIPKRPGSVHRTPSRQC

As for `COc1ccc(N)c([N+](=O)[O-])c1`, the Potency entry in [1], in experiment [2], in experiment [4], in [5], in [6] and in experiment [7] was “inactive” throughout. In addition, the Potency result in experiment [8], in experiment [9], in experiment [10], in experiment [11], in experiment [12] and in [13] was “inactive” in each case. For the same compound, the Potency entry in [14], in experiment [15], in [16] and in experiment [17] was “inactive” in each case. The outcome in [3] was inactive.
Regarding `O=CN1CCOCC1`, the Potency result in experiment [1], in experiment [2], in experiment [18], in [4], in [5] and in experiment [6] was “inactive” in each case. The Potency result in [7], in experiment [8], in experiment [9], in experiment [10], in [11] and in [12] was “inactive” each time. For the same compound, the Potency entry in experiment [13], in [14], in experiment [15], in experiment [16], in experiment [19] and in experiment [17] was “inactive” each time.
With `OCCCO`, the Potency entry in experiment [1], in experiment [2], in [18], in experiment [5], in [6] and in [8] was “inactive” in each case. Besides, the Potency result in experiment [9], in experiment [10], in experiment [11], in [13], in experiment [14] and in [15] was “inactive” each time. For the same compound, the Potency result in [16], in experiment [20], in experiment [19] and in [17] was “inactive” in each case. In addition, the outcome in [3] was inactive.
`Cc1cc2c(OCC(CNC(C)(C)C)OC(=O)c3ccccc3)cccc2[nH]1` (stereo not given): the Potency result in [1], in [2], in [18], in [5], in experiment [7] and in experiment [8] was “inactive” in each case. Also, the Potency entry in experiment [9], in [14], in [15] and in experiment [19] was “inactive” each time. Besides, the outcome in [3] was inactive. Besides, the Potency in experiment [16] is 0.168 µM (active).
With `O=C1OCCN1/N=C/c1ccc([N+](=O)[O-])o1`, the Potency entry in [1], in experiment [2], in experiment [18], in [6], in experiment [7] and in [8] was “inactive” in each case. Also, the Potency result in experiment [9], in experiment [14], in [15], in [16] and in experiment [20] was “inactive” each time. Further, the outcome in [3] was inactive.
Take `Cc1c(Cl)cccc1[N+](=O)[O-]`: the Potency entry in experiment [1], in experiment [2], in experiment [4], in [5], in experiment [6] and in experiment [7] was “inactive” throughout. Besides, the Potency entry in experiment [8], in [9], in experiment [10], in [11], in [12] and in [13] was “inactive” throughout. The Potency entry in experiment [14], in experiment [15], in experiment [20], in [19] and in [17] was “inactive” throughout. Moreover, in [3], the outcome was inactive.
Take `CC(N)C12CC3CC(CC(C3)C1)C2` (stereo not given): the Potency entry in experiment [1], in [2], in [18], in [5], in experiment [6] and in experiment [8] was “inactive” throughout. In addition, the Potency entry in experiment [14], in experiment [15], in experiment [16], in [20], in [19] and in experiment [17] was “inactive” throughout. For the same compound, in experiment [3], the outcome was inactive.
Turning to `CCCC(c1cc(C(C)(C)C)c(O)cc1C)c1cc(C(C)(C)C)c(O)cc1C`, the Potency in [1] is 6.94 µM (active); in experiment [8], 5.83 µM (active); in experiment [11] it was 9.89 µM (active); in [17], 24.6 µM (active). Moreover, the Potency result in [2], in experiment [18], in experiment [4], in [5], in [10] and in [12] was “inactive” throughout. For the same compound, the Potency entry in experiment [13], in experiment [16] and in experiment [19] was “inactive” each time.

(Values after PubChem BioAssay (Tox21).)
